Hit rate of the full screen: of about 2,100 compounds, about 1,100 (52%) were called active. Roughly 27% stayed inconclusive and do not appear here. The set was probably picked from earlier hits. The list shows a part of the results. Unmarked numbers belong to inactive results. Calls come from the whole dose curve; as a rule, active = well fitted inhibition curve with a large enough effect; inconclusive = small, poorly fitted or top-dose-only effect; inactive = no such curve, though single readings can be large or run the other way.
Target: DNA dC->dU-editing enzyme APOBEC-3G (Homo sapiens) (UniProt Q9HC16)
Sequence (Q9HC16 whole entry, looked up): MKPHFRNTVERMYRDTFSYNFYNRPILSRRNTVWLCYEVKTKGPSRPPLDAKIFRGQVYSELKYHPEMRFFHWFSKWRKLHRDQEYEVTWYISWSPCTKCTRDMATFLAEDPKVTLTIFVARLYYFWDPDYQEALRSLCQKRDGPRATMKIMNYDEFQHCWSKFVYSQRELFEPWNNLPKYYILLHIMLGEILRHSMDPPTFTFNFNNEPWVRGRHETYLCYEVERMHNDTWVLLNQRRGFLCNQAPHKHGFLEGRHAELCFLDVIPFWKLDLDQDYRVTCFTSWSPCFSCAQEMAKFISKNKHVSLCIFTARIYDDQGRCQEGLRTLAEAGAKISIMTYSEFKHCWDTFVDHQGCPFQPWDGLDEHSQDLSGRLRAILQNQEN
Assay: qHTS for inhibitors of Vif-A3G interactions: Cherry picks counterscreen;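 note: hits raise yellow fluorescence by blocking Vif-driven A3G-eYFP degradation; nearly all actives have a fitted effect of over 70% in size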;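 for max response: max response given as percent of control signal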
Settings: HeLa A3G-eYFP + Vif (tagged APOBEC3G with the HIV-1 protein that degrades it), eYFP fluorescence, 24 h
How it was run: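 HeLa cells stably expressing A3G-eYFP and Vif were treated for 24 h at 37 deg C with compounds at several concentrations; yellow fluorescence (Ex 488 nm, Em 500-530 nm) read by Acumen Explorer, MG132 as positive control.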
Potency is the fitted concentration of half-maximal effect.

Row | SMILES | max response | Potency
1 | CCN(CC)c1nc(C)c(C(=S)Nc2cc([N+](=O)[O-])ccc2Cl)s1 | -7.53% | 
2 | COc1ccc(N(C)S(=O)(=O)c2cccc3cccnc23)c(OC)c1 |  | 14 µM (active)
3 | CCN1C/C(=C\c2cccc([N+](=O)[O-])c2)C(=O)/C(=C/c2cccc([N+](=O)[O-])c2)C1 |  | 11.2 µM (active)
4 | COc1cc(/C=C2/SC(=S)N(Cc3ccccc3)C2=O)cc(OC)c1O |  | 12.5 µM (active)
5 | O=c1[nH]c(CN2CCN(c3ccccc3)CC2)nc2scc(-c3ccccc3)c12 |  | 9.2 µM (active)
6 | COc1ccccc1NS(=O)(=O)c1cc([N+](=O)[O-])ccc1N/N=C/c1c[nH]c2ccccc12 |  | 9.2 µM (active)
7 | CCSC1=NSC2=NC(=O)/C(=C\c3coc4ccccc4c3=O)C(=N)N12 |  | 16.4 µM (active)
8 | CCCCOc1ccc(/C=C/C2=CC(C)(C)NC(=S)N2)cc1OCC | -1.97% | 
9 | Cc1cc([N+](=O)[O-])ccc1-c1ccc(/C=N/NC(=O)c2ccc(Br)o2)o1 |  | 20.6 µM (active)
10 | N#C/C(=C/c1ccc(N2CCOCC2)o1)C(=O)NC1CCCCC1 |  | 16.4 µM (active)
11 | COc1ccccc1NS(=O)(=O)c1cc([N+](=O)[O-])ccc1N/N=C/c1c(C)[nH]c2ccccc12 |  | 2.8 µM (active)
12 | COC(=O)c1sccc1S(=O)(=O)N(CC(=O)Nc1cc(F)ccc1F)c1ccc(C)c(C)c1 | -2.7% | 
13 | COc1ccc(C(=O)NC2CCCc3ccccc32)cc1[N+](=O)[O-] (stereo unspecified) |  | 7.04 µM (active)
14 | Cc1ccccc1N1C(=O)c2cccc3c(N(C)CCO)ccc(c23)C1=O |  | 4.61 µM (active)
15 | N#Cc1cc2ccccc2nc1SCC(=O)Nc1ccccc1N1CCOCC1 | -5.1% | 
16 | COc1ccc(S(=O)(=O)Nc2cccc(-c3ccc4nncn4n3)c2)cc1 |  | 4.98 µM (active)
17 | O=c1[nH]c2ccccc2n2c(=S)[nH]nc12 | -15.5% | 
18 | Cc1c2ccccc2nc2c(F)c(NC(C)C)c(F)c(F)c12 |  | 8.2 µM (active)
19 | COc1cccc2sc(Nc3nc(-c4cc5ccccc5oc4=O)cs3)nc12 |  | 3.96 µM (active)
20 | c1ccc2c(-c3nc4ccccc4[nH]3)cccc2c1 |  | 11.2 µM (active)
21 | C=C(/C=C/c1ccc(N(C)C)cc1)c1nc2ccccc2s1 |  | 16.4 µM (active)

Row | SMILES | max response | Potency
22 | Fc1cccc(Cc2c(-c3ccco3)nc3ccc(Br)cn23)c1 |  | 14 µM (active)
23 | COc1ccc(-c2cc(-c3nnc(COC(=O)c4ccncc4)o3)c3ccccc3n2)cc1OC | -0.16% | 
24 | COc1ccc(/C=C/c2ccnc3ccccc23)c(OC)c1 |  | 16.4 µM (active)
25 | Cc1noc(C)c1COc1ccc(C(=O)NNC(=O)c2ccccc2)cc1 |  | 5.59 µM (active)
26 | COc1ccc(C2=NOC(C(=O)NCc3cccs3)C2)cc1OC (stereo unspecified) |  | 7.9 µM (active)
27 | Clc1ccccc1/C=N/NC1=Nc2cccc3cccc1c23 |  | 9.2 µM (active)
28 | CCOc1cc(/C=C2\CN(C)C/C(=C\c3ccc(O)c(OCC)c3)C2=O)ccc1O |  | 5.59 µM (active)
29 | O=C(/C=C/c1cccs1)NCc1ccc2c(c1)OCO2 | -24.4% | 
30 | COc1ccc(N/C=C/C(=O)c2cc(OC)c(OC)c(OC)c2)cc1 |  | 0.886 µM (active)
31 | COc1ccc(OC)c(/C=C/c2nc3ccccc3[nH]c2=O)c1 |  | 7.31 µM (active)
32 | O=C1c2cccc3c(N4CCCCC4)ccc(c23)C(=O)N1c1cccc(O)c1 |  | 2.59 µM (active)
33 | COc1cccc(-c2ccc3c(N)c(C(=O)c4ccc(Cl)cc4)sc3n2)c1 |  | 20.6 µM (active)
34 | O=C1NC(c2ccccc2Br)=N/C1=C\c1ccco1 | -4.52% | 
35 | COc1cc(C(=O)OCC(=O)Nc2ccc(N3CCOCC3)cc2)ccc1OCC(C)C | 8.76% | 
36 | COc1ccc(OC)c2sc(NC(=O)CCS(=O)(=O)c3ccccc3)nc12 | -5.13% | 
37 | COc1cc(/C=C2/SC(=S)N(Cc3ccccc3)C2=O)cc(Cl)c1O |  | 2.23 µM (active)
38 | Cc1ccc(-n2c(=O)c3ccc(C(=O)NCc4ccccc4Cl)cc3n(CC(=O)Nc3cccc(Cl)c3)c2=O)cc1 | -24% | 
39 | C=C(C(=O)c1ccccc1)C(C)C(=C)C(=O)c1ccccc1 |  | 8.86 µM (active)
40 | COc1cccc(C(=O)Nc2ncc3c(n2)CC(c2ccc(OC)cc2OC)CC3=O)c1 (stereo unspecified) |  | 17.7 µM (active)
41 | O=C1/C(=C/c2ccc(O)cc2)SC(=S)N1CC1CCCO1 (stereo unspecified) | -5.85% | 
42 | C/C(=N\NC(N)=S)C12CC3CC(CC(C3)C1)C2 | 27.9% | 

Row | SMILES | max response | Potency
43 | CSCC[C@H](NC(=O)[C@H](Cc1ccccc1)n1c(=O)[nH]c2ccccc2c1=O)C(=O)N1CCC[C@@H]1C(=O)O | 6.25% | 
44 | CC1(C(=O)NCc2ccc(F)c(F)c2)Cc2c(-c3cccc(C(N)=O)c3)ccnc2O1 (stereo unspecified) |  | 17.7 µM (active)
45 | N#CC(=Cc1ccccn1)c1nc(-c2ccc(Cl)cc2)cs1 |  | 6.27 µM (active)
46 | O=C1CSC(=S)N1Cc1cccnc1 |  | 4.11 µM (active)
47 | CN(C)c1ccc(/C=C/c2ccncc2)cc1 |  | 2.59 µM (active)
48 | Cc1ccc(CNC(=O)c2cccc3c2C(=O)c2ccc(N4CCCCC4)cc2S3(=O)=O)cc1 |  | 18.4 µM (active)
49 | Nc1c(C(=O)c2ccc(Cl)cc2)sc2nc3c(cc12)CCC3 |  | 16.4 µM (active)
50 | Clc1ccccc1C1CC(c2ccccc2)=Nc2ccccc2N1 (stereo unspecified) | -7.91% | 
51 | S=C(NN=Cc1ccccn1)Nc1ccccn1 | 20.1% | 
52 | CC(=O)Nc1cccc(-c2ccnc3c2CC(C)(C(=O)NCc2cccs2)O3)c1 (stereo unspecified) |  | 3.14 µM (active)
53 | CC(/C=N/NC(=O)c1cc(-c2ccccc2)nc2ccccc12)=C\c1ccco1 |  | 2.23 µM (active)
54 | O=C(NCc1cc(C(F)(F)F)ccc1Cl)c1cccc2c1C(=O)c1ccc(N3CCC(Cc4ccccc4)CC3)cc1S2(=O)=O |  | 14 µM (active)
55 | CCCNc1c(F)c(F)c2c(C)c3ccccc3nc2c1F |  | 12.5 µM (active)
56 | C=CCSc1nc2ccccc2n1C(=O)/C=C/c1cc(OC)c(OC)c(OC)c1 |  | 8.86 µM (active)
57 | COc1cccc(C2=CC(c3cccs3)n3nnnc3N2)c1 (stereo unspecified) |  | 2.8 µM (active)
58 | Cc1cc(C)c(N2C(=O)CC(Sc3ccccc3N)C2=O)c(C)c1 (stereo unspecified) |  | 17.7 µM (active)
59 | CC(C)C1C(=O)N(Cc2cn(CCC3OCCCO3)nn2)CCS(=O)(=O)N1Cc1ccc(-c2cccc(CO)c2)cc1 (stereo unspecified) | -8.99% | 
60 | CCS(=O)(=O)N1N=C(c2cccc(NS(C)(=O)=O)c2)CC1c1ccc(C)cc1 (stereo unspecified) |  | 23.1 µM (active)
61 | CCCn1c(C2CCCN2c2nc(-c3cccc(Br)c3)cs2)nc2ccccc21 (stereo unspecified) | -7.22% | 

Source: PubChem BioAssay AID651813 (National Center for Advancing Translational Sciences (NCATS), 2012)
